Only some compounds are listed: those with a hit (about 6.2% of all), similar ones and a draw of the others.
HT1080 IDH1KD tx: kills HT-1080 cells with IDH1 knockdown; Potency, µM (highest dose often 46.1 µM), for inactives: at the highest dose activity, negative = toxicity, most hits filed as cytotoxic; HT-1080 IDH1 knockdown viability, ATP luminescence, 48 h; 360,000 compounds, 2% hits;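 note: 0% = DMSO wells and -100% = cell-free medium wells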
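IDH1KD HT-1080 cells, 750/well, RPMI + 5% FBS; compound pinned after 2 h settling; 48 h, 37 °C; CellTiter-Glo luminescence; % activity normalised to DMSO and no-cell wells; curves fitted, classed by r2 and efficacy.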
ATXN2 expr inh: reduces ATXN2 reporter expression in HEK-293 cells; Potency, µM (series often up to 57 µM), without a hit: top-dose activity change, negative = inhibition, actives largely listed as inhibitors; 360,000 compounds, 0.72% hits; HEK-293 ATXN2-luciferase reporter, luminescence, 24 h; note: % is set by controls: 0 for no effect and ±100 for the full control effect; nearly all actives have a fitted effect of over 55% in size
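ATXN2-luciferase reporter cells (luciferase flanked by upstream and downstream ATXN2 gene portions) were treated 24 h at 37 °C with compounds at up to 57 uM. SteadyGlo luminescence gave expression; GF-AFC fluorescence gave viability.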
S2 tox: cell viability loss in ATXN counter-screen. S2 cells (HEK-293 line with an ATXN2-luciferase reporter) viability, CellTiter-Fluor protease fluorescence, 24 h. Potency, µM (series often up to 56.7 µM), most hits filed as cytotoxic. 400,000 compounds, 0.49% hits; note: nearly all actives have a fitted effect of over 40% in size
HT1080-NT tox: kills 2HG-producing HT-1080-NT fibrosarcoma cells; HT-1080-NT fibrosarcoma viability, CellTiter-Glo ATP luminescence, 48 h; Potency, µM (titrated, usually from 46.1 µM), inactives show top-dose activity, negative = less viability, actives largely listed as cytotoxic; 360,000 compounds, 1.6% hits; AID 686970;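 note: NT is the 2HG producing partner of a matched IDH1 knockdown line; 0% = DMSO-treated cells and -100% = media-only wells without cells; nearly all actives have a fitted effect of over 55% in size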
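Luminescent CellTiter-Glo readout after 48 hours of compound exposure at 37 degrees C defined viability of HT-1080-NT cells. Activity was normalized to DMSO wells and cell-free media wells; concentration-response curves were fitted and assigned curve classes.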
KB-V1 cytotox: kills drug-selected multidrug resistant KB-V1 cells | KB-V1 MDR cells viability, CellTiter-Glo, 72 h | Potency, µM (titrated, usually from 46.1 µM), hits mostly cytotoxic | 400,000 compounds, 3.4% hits; note: % is set by controls: 0 for no effect and ±100 for the full control effect; nearly all actives have a fitted effect of over 60% in size
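Cytotoxicity via CellTiter-Glo luminescence after 72 h compound exposure at 37 degrees C. Cells: drug-selected KB-V1 line, DMEM phenol-red free plus 10% FBS. Compounds tested at multiple concentrations; normalized data fitted to concentration-effect curves.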
KB-3-1 cytotox: kills parental KB-3-1 adenocarcinoma cells | KB-3-1 viability, CellTiter-Glo ATP luminescence, 72 h | Potency, µM (highest dose often 46.1 µM), usual class: cytotoxic | 400,000 compounds, 1.4% hits | AID 1347075; note: % is set by controls: 0 for no effect and ±100 for the full control effect; nearly all actives have a fitted effect of over 60% in size
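KB-3-1 cells, DMEM (no phenol red) + 10% FBS; compound by pin transfer, 72 h, 37 °C. Readout: CellTiter-Glo luminescence after 10 min. Data normalized, curve-fitted.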
Active calls of the source: *; i = inactive; ? = inconclusive; nt = no result shown; [ ] = another dose, or the depositor's remark. Calls come from the whole dose curve; as a rule, active = well fitted curve in the direction sought with a large enough effect; inconclusive = small, poorly fitted or top-dose-only effect, or another doubt; inactive = no such curve, though single readings can be large; an effect the other way counts as inactive or inconclusive. Potency is the fitted concentration of half-maximal effect.

SMILES	HT1080 IDH1KD tx	ATXN2 expr inh	S2 tox	HT1080-NT tox	KB-V1 cytotox	KB-3-1 cytotox
COc1ccc2c(CNCCc3ccccc3OC)c(C(=O)O)n(Cc3ccc(F)cc3Cl)c2c1	nt	?	?	nt	i	21µM*
Cc1nn2c(N3CCOCC3)cc(C(C)C)nc2c1-c1ccccc1	11%	2%	i	6%	i	i
Cc1cc(C)cc(-n2c(SCC(=O)N3CCCCC3)nc3c([nH]c4ccccc43)c2=O)c1	nt	22%	i	nt	i	i
NCCO	nt	6%[116 µM]	i	nt	nt	nt
CCCCN(C=O)c1c(CC)nc2ccc(C(=O)NCCN(C)C)cn12	12%	6%	i	12%	i	i
CC(C)OC(=O)c1ccccc1C(=O)c1ccc(N)c([N+](=O)[O-])c1	-1%	-16%	?	-12%	?	i
Cc1ccc(S(=O)(=O)NCc2ccccc2)cc1C(=O)N1CCCCC1	3%	-10%	i	16%	i	i
N#C/C(=C(/O)c1ccco1)c1nc2ccccc2s1	?	18%	?	?	?	?
FC(F)(F)c1nc(-c2cccs2)ncc1-c1nnnn1-c1ccc(Cl)cc1	?	22µM*	?	?	16µM*	?
O=C(Nc1cccc(C(F)(F)F)c1)Oc1ccc(Cl)c2cccnc12	15µM*	?	i	16µM*	i	?
COc1ccc(Cn2ccc3nc(C)c(C(=O)Nc4ccc(OC)cc4)cc3c2=O)cc1	nt	-24%	i	nt	i	?
O=C(N/N=C/c1cccs1)c1cc(-c2ccc3ccccc3c2)n[nH]1	?	-11%	i	?	?	i
NC(=O)c1ccccc1NC(=O)CN1CCN(Cc2ccc(Cl)cc2Cl)CC1	-3%	-23%	i	0%	?	?
CN(C)/C=N/c1ncc(-c2ncc(C(F)(F)F)cc2Cl)cn1	12%	-7%	i	15%	10µM*	?
Cc1ccc(CN2C3=NCCCN3c3ccccc32)cc1	-30%	-19%	i	-10%	i	?
Cc1cc(C)c(/C=N/NC(N)=O)c(C)c1/C=N/NC(N)=O	11%	5%	i	5%	?	3.7µM*
CCOC(=O)c1c(NC(=O)C2COc3ccccc3O2)sc2c1CC(C)(C)NC2(C)C (centres undefined)	16µM*	-15%	?	?	i	?
COc1ccc(CNC(=O)CSc2nnnn2Cc2ccccc2)cc1	?	-13%	i	?	?	16µM*
COc1ccc(-c2nnc3c4ccccc4c(C)nn23)cc1S(=O)(=O)N1CCN(CCO)CC1	8.9µM*	-13%	i	?	?	?
Cc1ccc(/C=[N+](\[O-])c2ccc(N(C)C)cc2)c2nsnc12	-1%	?	?	21µM*	i	i
Cc1ccc2nc(N/N=C\c3ccc([N+](=O)[O-])o3)nc(-c3ccccc3)c2c1	10%	?	11µM*	?	18µM*	26µM*
O=C(CS(=O)(=O)c1cccc2nsnc12)NCc1ccccc1	nt	6%	i	nt	?	i
N#Cc1c(N2CCSCC2)nsc1-c1ccccc1Cl	?	41%	i	-25%	4.6µM*	3.7µM*
CCOc1ccc(S(=O)(=O)NCc2ccncc2)cc1NC(=O)c1ccccc1	23µM*	-22%	i	3.7µM*	?	0.58µM*
CCOC1=C2[C@H](c3cccs3)N(S(=O)(=O)c3ccc(C)cc3)C[C@H]2n2c(=O)n(-c3ccccc3)c(=O)n2C1	14%	2%	i	3%	i	i
Cc1ccc2c(CNCc3cccc(Cl)c3)c(C(=O)O)n(Cc3ccc(F)cc3Cl)c2c1	nt	7%	i	nt	i	i
COC(=O)C1(C(=O)OC)C2C(=O)C3C(C21)C3(C(=O)OC(C)(C)C)C(=O)OC(C)(C)C (centres undefined)	-3%	nt	i	3%	i	i

Screening results deposited in PubChem by National Center for Advancing Translational Sciences (NCATS).
